# Measured values: PMC7819943, “Rice protein-binding microarrays: a tool to detect cis-acting elements near promoter regions in rice”
# Whole data set: some 39,000 sequences, median “fluorescence intensity (a.u.)” near 4,300, cut for the highest 2% near 39,000. This excerpt belongs to a sample that is enriched for the highest values.
# Target: T1, OsSMF1 (Oryza sativa, UniProt Q6ZLB0 1-436)
# T1 sequence: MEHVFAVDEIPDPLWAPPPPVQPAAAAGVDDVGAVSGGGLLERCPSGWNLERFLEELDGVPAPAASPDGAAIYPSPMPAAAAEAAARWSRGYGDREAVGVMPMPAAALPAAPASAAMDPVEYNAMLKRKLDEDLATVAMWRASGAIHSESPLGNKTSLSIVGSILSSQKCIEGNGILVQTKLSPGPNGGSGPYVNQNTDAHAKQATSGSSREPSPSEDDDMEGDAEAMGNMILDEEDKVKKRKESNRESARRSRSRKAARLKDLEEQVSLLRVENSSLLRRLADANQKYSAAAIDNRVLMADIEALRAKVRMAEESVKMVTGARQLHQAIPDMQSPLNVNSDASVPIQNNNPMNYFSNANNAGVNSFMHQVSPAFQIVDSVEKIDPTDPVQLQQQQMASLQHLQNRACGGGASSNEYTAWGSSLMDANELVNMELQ
# Experiment: protein-binding microarray (RPBM); PBS, 2% BSA, 51.3 ng/ul salmon testes DNA, 50 uM zinc acetate, 200 nM TF, 25 C, 1 h; high values mean tight binding
# Details: protein: recombinant; tags: N-terminal polyhistidine and DsRed monomer fusion (pET32a); chain copies: 2; label: CyDye5-dUTP incorporated in the synthesized complementary strand; 3' TTTTT single-stranded linker to array surface; dsDNA, one strand shown
# How it was run: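 Transcription factors were each fused at the N-terminus to a polyhistidine tag plus DsRed and expressed in E. coli BL21-CodonPlus before Ni–NTA purification. Binding to a double-stranded custom Agilent array was carried out with 200 nM protein at 25 °C for 1 h in PBS, 2% BSA, salmon testes DNA and 50 µM zinc acetate. The binding signal is per-feature fluorescence intensity, in arbitrary units, on an Axon 4000B scanner.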
row,Sequence,binding signal
1,ACATGGGGAAAACCAGGGACTAAAACTGTAATCAAACAGTCGGAGTCACCTAGTGCAG,29500 fluorescence intensity (a.u.)
2,CAAGATGGGTCGGGTTGGGTGGGGTTACTCGCACTAGCACCGGAGTCACCTAGTGCAG,3160 fluorescence intensity (a.u.)
3,GACTCCCGCGTGCTCGCCGCGCCGCCCACCGTCACCGCCTCGGAGTCACCTAGTGCAG,3230 fluorescence intensity (a.u.)
4,TCTGCTGATGATCTCTCTCTCTCTCTGTTTCAAAGCTGATCGGAGTCACCTAGTGCAG,44700 fluorescence intensity (a.u.)
5,GAGAATTTGCTACTAATTGACTTACCAATTTGGAATTTACCGGAGTCACCTAGTGCAG,46100 fluorescence intensity (a.u.)
6,TTGGGAGGGAGAGTGGTAAAGGGTGCTGGGGCTTTGGCTGCGGAGTCACCTAGTGCAG,4250 fluorescence intensity (a.u.)
7,ACTTTTCCGTCACATCGTTTTAATTTCTTTAAACTTTTAACGGAGTCACCTAGTGCAG,4680 fluorescence intensity (a.u.)
8,AAACATCAATTGTATTATCCTTGAAAAGAAGGCACATCACCGGAGTCACCTAGTGCAG,44800 fluorescence intensity (a.u.)
9,GGCCAGGATGATCGAGCACTTGGTTGTGACACAGAGGGTGCGGAGTCACCTAGTGCAG,3220 fluorescence intensity (a.u.)
10,TTAAGGTGTGTTTAGTTCCACGTCAAAATTAGAAGTTTGACGGAGTCACCTAGTGCAG,7090 fluorescence intensity (a.u.)
11,TCCACCTGGGTTCAAATCCTAGATTTGACACGGGTGCTCGCGGAGTCACCTAGTGCAG,4830 fluorescence intensity (a.u.)
12,CGTCCACGTCCATCTCCGCCGCTGACAGCACCAGCTCTTCCGGAGTCACCTAGTGCAG,5020 fluorescence intensity (a.u.)
13,GCCTCGAACGACGTGTGGACGCGATGGAAGATGCGTTCTGCGGAGTCACCTAGTGCAG,3210 fluorescence intensity (a.u.)
14,TTTTAGGTAGAATGGTCCTGTTGGATCATCATATCAATGACGGAGTCACCTAGTGCAG,43400 fluorescence intensity (a.u.)
15,GCCTTCCCTTCCTTCCTCTGCCAATGGCCGCGCGTCAGCCCGGAGTCACCTAGTGCAG,3390 fluorescence intensity (a.u.)
16,TTAGTATGTGATTAATTTAGTATTAATTATTTAACTATAACGGAGTCACCTAGTGCAG,31900 fluorescence intensity (a.u.)
17,AGCGACGAGTAAACAAAGCGCGGCGTAGCATGTGATGTGGCGGAGTCACCTAGTGCAG,4440 fluorescence intensity (a.u.)
18,TTCCCCTTCCGCGACTGCGAGCTTCTCCGCCGCCGCCGCCCGGAGTCACCTAGTGCAG,3160 fluorescence intensity (a.u.)
19,CAATTTAATGCTACTTATCTCACATGATGTCTTGGATGTTCGGAGTCACCTAGTGCAG,3980 fluorescence intensity (a.u.)
20,CTTAGTCGCCATTTTCTTCCCATATCCACGCGCCACGTGGCGGAGTCACCTAGTGCAG,25100 fluorescence intensity (a.u.)
21,AAAATTCGAATCAGGCGGAGCCACCTCACCTCGCCGCGGCCGGAGTCACCTAGTGCAG,5020 fluorescence intensity (a.u.)

row,Sequence,binding signal
1,AGAGAGAGAGAGAGAGAGAGAGAGCTCAGGATCGACGAGACGGAGTCACCTAGTGCAG,16900 fluorescence intensity (a.u.)
2,GCTTCCCGCACGACACCTGTCCACACAAATCTTAGAGCAACGGAGTCACCTAGTGCAG,41400 fluorescence intensity (a.u.)
3,TGCTGCCAGAGTCAGTAGGTGCCCTCTTCCACCTGCAGACCGGAGTCACCTAGTGCAG,3270 fluorescence intensity (a.u.)
4,CAATCATCAGCCACGTCCGCCGCCGCTTCAGCTGGATCGGCGGAGTCACCTAGTGCAG,4290 fluorescence intensity (a.u.)
5,AAATCTCTCTCCACCCTTTCAGCGCGCCACGTGTCCCACACGGAGTCACCTAGTGCAG,18900 fluorescence intensity (a.u.)
6,TTATATACTCCCTCTTTCCACGTAAGTTACATTTATTACTCGGAGTCACCTAGTGCAG,7340 fluorescence intensity (a.u.)
7,CGCTGCTGAGTGCTGACTCCTTCGCCCTCCTCCTCACTTTCGGAGTCACCTAGTGCAG,7650 fluorescence intensity (a.u.)
8,ACGATCGGTGACGACGAGCGACGACGCGGCATGAAGACGCCGGAGTCACCTAGTGCAG,3300 fluorescence intensity (a.u.)
9,GCGGCTCGCCGTCATATGCGACGTGGCATGCACGACGCCGCGGAGTCACCTAGTGCAG,14300 fluorescence intensity (a.u.)
10,CCCAACTGTTCTTTCCGTCACGTCACGCACAAGTCAAAATCGGAGTCACCTAGTGCAG,5230 fluorescence intensity (a.u.)
11,CTTTGTCTTAGTATGGTGACTGGTTGCAAATTGATTTGGTCGGAGTCACCTAGTGCAG,3410 fluorescence intensity (a.u.)
12,AATATTGTGTGTTGTTGTGTTGTCATCTGATATATTTTAGCGGAGTCACCTAGTGCAG,6470 fluorescence intensity (a.u.)
13,TATGGATGGGTTTTATTAATAGTCTACGTTTAATATTTATCGGAGTCACCTAGTGCAG,4490 fluorescence intensity (a.u.)
14,TAATAAGAGGCTGTAAGTCGGCTAAATGCTGAGGTGGAGGCGGAGTCACCTAGTGCAG,8660 fluorescence intensity (a.u.)
15,GCCACACCTCCCATTCCTTAGCCAAACACTCGCACTACTCCGGAGTCACCTAGTGCAG,3200 fluorescence intensity (a.u.)
16,CGGCTCCGCCGCACTTGCTCGGCCGTCCACGCCGGCACGGCGGAGTCACCTAGTGCAG,3640 fluorescence intensity (a.u.)
17,AATTATCTTGAAGCACCTCAACTCAACCTGATGTCATACACGGAGTCACCTAGTGCAG,4390 fluorescence intensity (a.u.)
18,ACCAACCAACCAACCAACCAACCAAGCCTCCCAACTCCATCGGAGTCACCTAGTGCAG,3810 fluorescence intensity (a.u.)
19,CACTCAAAATCTCTTTCGTGTCCACCTCACCTTGCACCACCGGAGTCACCTAGTGCAG,4870 fluorescence intensity (a.u.)
20,ATTCGTCTGAAAATTGTGTTTCACATGCGTCATTTCTCTACGGAGTCACCTAGTGCAG,5080 fluorescence intensity (a.u.)
21,TCCATTGCATATAATTCAATTCATCGAAATCATGACATTTCGGAGTCACCTAGTGCAG,46400 fluorescence intensity (a.u.)
